The test system of this experiment is Lefty1. As to the kind of experiment: Lefty1 protein binding to printed compounds – biochemical, small-molecule microarray, 635/667 nm fluorescence, primary screen (AID 1139). As to conditions: fluorescence 635/667, higher = more signal.
`CN(C)C(=O)[C@@]1(Cc2ccccc2)COC(c2ccc(OCCCO)cc2)=N1` came in with a composite z-score of -1.51.
For `CO[C@H]1O[C@H](CO)[C@@H](OC(=O)CCc2ccccc2)[C@H](OC(=O)c2cc3ccccc3[nH]2)[C@H]1OC(=O)c1cc2ccccc2[nH]1` the value was 0.845; for `CN1C(=O)C2C=CC(C(O)c3cc(C(F)(F)F)cc(C(F)(F)F)c3)N(Nc3ccccc3)C2C1=O` (configuration not stated), 0.302; for `COCCOC(=O)N1C(=O)[C@@]2(c3cc(C#CCCO)ccc31)[C@H](C(N)=O)[C@H]1C(=O)O[C@H](c3ccccc3)[C@H](c3ccccc3)N1[C@@H]2c1ccc(OCCO)cc1`, 0.794.
To `COCCOC(=O)N1C(=O)[C@@]2(c3cc(C#Cc4ccc(OC)cc4)ccc31)[C@H](C(=O)NC[C@H](O)c1ccccc1)[C@H]1C(=O)O[C@H](c3ccccc3)[C@H](c3ccccc3)N1[C@@H]2c1ccc(OCCO)cc1` belongs 1.15.
For `COCCOC(=O)N1C(=O)[C@@]2(c3cc(C#CCNC(N)=O)ccc31)[C@H](c1ccc(OCCO)cc1)N1[C@H](c3ccccc3)[C@H](c3ccccc3)OC(=O)[C@H]1[C@@H]2C(N)=O` the value was 0.43; for `CC(=O)NCCCC[C@@H]1NC(=O)[C@H]2C[C@@H](C(=O)NCCCCCNC(=O)CS)[C@@H](c3cccc(OCCO)c3)N2C1=O`, 0.157.
`O=C1O[C@H](c2ccccc2)[C@H](c2ccccc2)N2[C@H]1[C@@H](C(=O)N1CCCCCCC1)[C@]1(C(=O)Nc3ccc(C#CC4(O)CCCCCC4)cc31)[C@H]2c1ccccc1OCCO` gave a composite z-score of 1.92.
To `COCCCNC(=O)[C@@]1(c2ccc([N+](=O)[O-])cc2)CC(=O)N(CC23CC4CC(CC(C4)C2)C3)[C@@H]1c1ccc(CO)cc1I` belongs -0.122; to `COc1ccc(C#Cc2ccc3c(c2)[C@]2(C(=O)N3)[C@H](C(=O)N3CCCCCCC3)[C@H]3C(=O)O[C@H](c4ccccc4)[C@H](c4ccccc4)N3[C@@H]2c2ccc(O)cc2)cc1`, 0.942.
The compound `C=C(/C(=C/C[C@H](OC(=O)c1ccncc1)c1cccc(OCCO)c1)c1cnc2ccccc2c1)C(C)C` had a composite z-score of 1.6.
For `CCCCCCCCCCC(O)C1C=CC2C(=O)N(C)C(=O)C2N1Nc1cc(OC)c(OC)c(OC)c1` (configuration not stated) the value was -0.946; for `Nc1cc(Br)ccc1C(=O)O`, -0.0916; for `CN(C)C(=O)[C@]1(CCS(=O)(=O)c2ccccc2)N=C(c2ccc(OCCCO)cc2)O[C@@H]1c1ccccc1`, 0.476.
Compound `O=C1N(CCS(=O)(=O)c2ccccc2)Cc2ccccc2[C@@H]2OC(c3ccc(OCCCO)cc3)=N[C@]12CCS(=O)(=O)c1ccccc1` returned a composite z-score of 0.783.
To `COc1ccc([Si](C)(C)[C@H]2[C@H](CC(=O)N3Cc4ccccc4C[C@H]3CO)O[C@@]3(C(=O)N(Cc4ccc(N5C(=O)c6cccc7cccc5c67)cc4)c4ccccc43)[C@@H]2C)cc1` belongs 1.01; to `COCC1=C2[C@@H](CCc3ccccc3)OB(O)C[C@@H]2[C@@H]2C(=O)N(C)C(=O)[C@@H]2C1`, 0.0961; to `CC(C)OC(=O)CC(=O)CC(O)c1ccc([N+](=O)[O-])cc1` (configuration not stated), -0.006.
To `CC(C)C(=C=CC[C@@H](O)c1cccc(OCCO)c1)C[C@@H](O)c1ccccn1` belongs 0.402.
`C=CCC(OC(C)=O)[C@@H]1[C@@H](N(Cc2cccc3ccccc23)C(=O)c2cccc3ccccc23)c2cc(OCCCO)ccc2N1C(=O)c1ccc2ccccc2c1` (some centres not stated): the composite z-score was found to be 0.11.
To `CC(=O)N1CC(C(O)C2C=CC3C(=O)NC(=O)C3N2Nc2ccc(Cl)cc2Cl)c2ccccc21` (configuration not stated) belongs -0.216; to `COC(=O)[C@@]1(Cc2ccc(F)cc2)[C@H]2c3cc(C(=O)N(C)C)n(Cc4c(CO)[nH]cc(C)c4=O)c3C[C@H]2CN1C(=O)c1ccccc1`, -0.0191.
`CC(C)[C@H]1NC(=O)[C@@]23C(=O)N[C@@H](Cc4ccccc4)C2[C@H](C)[C@@]2(C)O[C@H]2C3/C=C/CCC/C=C/CNC(=O)[C@H](Cc2ccccc2)NC1=O` (some centres not stated) had a composite z-score of 1.03.
To `CCOC(=O)C[C@H]1[C@H](OC(=O)c2ccccc2-c2ccccc2)[C@@H](NC(=O)c2ccccc2)c2cc(OCCCO)ccc2N1C(=O)c1ccccc1` belongs 0.292.
To `COC(=O)[C@@]1(Cc2ccccc2CN=[N+]=[N-])N=C(c2ccc(OCCCO)cc2)O[C@H]1c1ccccc1` belongs 0.143; to `C=C(COC)C(=O)CC[C@@H](OC(=O)c1cccnc1)c1ccccc1OCCO`, 0.139; to `CC1CC/C=C\[C@H]2OC34C=CCN(CCN5CCOCC5)C(=O)[C@H]3N(C(C)CO)C(=O)[C@@H]4C2C(=O)O1` (some centres not stated), 0.582.

The values above are taken from PubChem BioAssay.
